CCT chaperon mod: modulators of cytosolic chaperonin (CCT/TRiC) activity; purified chaperonin ATPase assay, HTRF ADP detection, 30 min; activity change, % (no concentration beside the values), hits read low; actives 0.3% (n = 360,000); in the data active means activity change below about -30%; further: on the % scale 0 is the no-effect control and ±100 the full control effect
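Enzyme 40 or 20 nM (batch-dependent) in Tris pH 7.4/KCl/MgCl2/DTT; cpd 76 uM single point; ATP 10 uM; 30 min 37 °C; Transcreener ADP HTRF detection, 30 min RT; ratio 665/615.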
Glioma ERSR ind: ER stress response induction in glioma; U87-MG GRP78 promoter luciferase reporter, 16 h; Potency, µM, for inactives: at the top dose activation, most hits filed as activators; actives 0.02% (n = 420,000); AID 602332; further: potency means the concentration at half of the fitted maximal effect; series mostly up to about 76 µM; % of control where 0% means no effect; nearly all actives have a fitted effect of over 35% in size
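Stably transfected U87-MG human glioma cells carrying a GRP78-based luminescent sensor were seeded at 1000 cells/well, pin-dosed with compounds and incubated 16 h. Luciferase reagent was then added, and end-point luminescence was read after 10 min at room temperature.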
pAkt inh: Akt phosphorylation inhibition; Neuro2A IGF-stimulated pAkt S473 HTRF, 20 min; active compounds read low; activity change, % for hits at 50 µM; actives 0.32% (n = 360,000); in the data active means activity change below about -80%; inconclusive means mostly about -51% to -80%; further: on the % scale 0 is the no-effect control and ±100 the full control effect
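Neuro2A cells (4,500/well, DMEM with 0.5% FBS) were treated with compound at a single 50 µM final concentration, stimulated with 6 nM IGF for 20 min at 37 °C, and lysed. Phospho-Akt Ser473 was read by HTRF as 665/615 ratio ×10^4.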
Mm-Cpn inhibitor: inhibitors of Methanococcus maripaludis chaperonin TRiC (MmCpn). Potency, µM (series often up to 76.9 µM), inactives show top-dose activity, negative = inhibition, actives largely listed as inhibitors. actives 0.031% (n = 330,000). purified Mm-Cpn ATPase, ADP Transcreener TR-FRET; further: potency means the concentration at half of the fitted maximal effect; on the % scale 0 is the no-effect control and ±100 the full control effect; nearly all actives have a fitted effect of over 80% in size
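ATP (10 uM final) was added to archaeal chaperonin (25 nM final) after 10 min exposure to test compound at 37°C; after 30 min further incubation, ADP was detected by competitive TR-FRET.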
GLS inhibitor: glutaminase GLS (human) inhibition. O94925. GLS enzymatic activity, qHTS titration. Potency, µM (titrated, usually from 45.5 µM), without a hit: top-dose activity change, negative = inhibition, actives largely listed as inhibitors. actives 0.21% (n = 410,000). AID 624170; further: potency means the concentration at half of the fitted maximal effect; on the % scale 0 is the no-effect control and ±100 the full control effect
Target sequence (O94925 whole entry, looked up): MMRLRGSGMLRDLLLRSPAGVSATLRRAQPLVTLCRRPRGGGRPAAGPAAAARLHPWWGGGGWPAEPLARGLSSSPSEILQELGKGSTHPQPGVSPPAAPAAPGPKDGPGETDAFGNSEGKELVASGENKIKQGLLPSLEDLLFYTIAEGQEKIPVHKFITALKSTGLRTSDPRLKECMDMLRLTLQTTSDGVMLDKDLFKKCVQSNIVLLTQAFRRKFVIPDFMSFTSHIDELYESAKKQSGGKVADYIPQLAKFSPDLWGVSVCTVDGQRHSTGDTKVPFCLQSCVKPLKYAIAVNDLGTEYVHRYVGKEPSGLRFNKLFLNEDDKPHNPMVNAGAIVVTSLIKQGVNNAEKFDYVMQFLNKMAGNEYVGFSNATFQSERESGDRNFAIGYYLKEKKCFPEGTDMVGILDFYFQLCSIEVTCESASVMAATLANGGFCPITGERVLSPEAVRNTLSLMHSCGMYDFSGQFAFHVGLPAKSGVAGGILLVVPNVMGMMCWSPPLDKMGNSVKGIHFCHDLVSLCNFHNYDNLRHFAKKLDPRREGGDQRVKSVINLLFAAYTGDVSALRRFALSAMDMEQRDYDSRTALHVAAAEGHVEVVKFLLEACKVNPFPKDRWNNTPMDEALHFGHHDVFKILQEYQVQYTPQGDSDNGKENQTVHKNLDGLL
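Human kidney-isoform GLS in 45 mM KH2PO4 pH 8.2, 0.02% Tween-20, with compound, started with 1mM L-Glutamine (added stock). Glutamate oxidase/HRP/Amplex red coupled fluorescence read at start and after 30 min at RT.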
mIDH1 inhibitor: inhibitors of human mutant IDH1 R132H; O75874; IDH1-R132H enzyme, NADPH consumption, diaphorase/resazurin fluorescence; Potency, µM (top dose mostly 76.6 µM), without a hit: top-dose activity change, negative = inhibition, actives largely listed as inhibitors; actives 0.093% (n = 390,000); further: potency means the concentration at half of the fitted maximal effect; on the % scale 0 is the no-effect control and ±100 the full control effect; nearly all actives have a fitted effect of over 65% in size
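IDH1-R132H (0.5 ug/mL dispensed) in pH 7.5 Tris buffer was preincubated 30 min with compound, then given a substrate mix of 0.016 mM NADPH and 2 mM alpha-KG for 80 min at room temperature; remaining NADPH was read by diaphorase/resazurin fluorescence.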
* hit, by the source's call; i = inactive; ? = inconclusive; nt = no result given; [ ] = remark or other dose. A selection: hits, their analogues and other compounds. The true share with any hit is near 0.85%. Unless noted, the call rests on the fitted dose curve; in most records, active means well fitted curve in the direction sought with a large enough effect; inconclusive means small, poorly fitted or top-dose-only effect, or another doubt; inactive means no such curve, though single readings can be large; an effect the other way counts as inactive or inconclusive.

SMILES | CCT chaperon mod | Glioma ERSR ind | pAkt inh | Mm-Cpn inhibitor | GLS inhibitor | mIDH1 inhibitor
O=S(=O)(c1ccc(N=C2NN=C(c3cc(F)ccc3F)CS2)cc1)N1CCOCC1 | 0 | -3% | i | -9% | 1% | 26µM*
CCOC(=O)C1=C(N)n2c(s/c(=C/c3ccco3)c2=O)=C(C(=O)OC)C1c1ccco1 (configuration not stated) | -2 | -6% | i | 0% | -1% | 2%
Clc1ccc(OCCSCc2nc3ccccc3[nH]2)cc1 | 1 | -10% | i | 2% | 3% | 2%
Cc1cccc2c(Nc3ccc4c(c3)OCO4)nc(CN3CCC(N4CCCCC4)CC3)nc12 | nt | -1% | nt | nt | nt | nt
CC(C)c1nc2sc3c(NCc4ccco4)ncnc3c2c2c1COC(C)(C)C2 | 0 | -4% | -104%* | -6% | -2% | -3%
COc1ccc(NS(=O)(=O)c2ccc(-c3cnc(C4CC4)o3)cc2)cc1OC | -66* | -5% | nt | 1% | 0% | 2%
CCOC(=O)C1C(c2ccccc2)NC(=S)NC1(C)O (configuration not stated) | 0 | -6% | i | 2% | 2.8µM* | 6%
CCCCCCCCCCCCCCCC[N+](C)(C)Cc1ccccc1 | nt | -10% | nt | nt | 32µM* | nt
CC1CCCCC1NC(=S)NC(=O)c1sc2ccccc2c1Cl (configuration not stated) | -47* | 1% | i | ? | 7% | 0%
CS(=O)(=O)NCCSCc1ccc(Cl)cc1 | 0 | -2% | -108%* | 0% | 11% | 1%
Cc1c(C(=O)N(C)CC2CCCN(C)C2)cnn1-c1nccc(-c2ccco2)n1 (configuration not stated) | nt | 3% | nt | nt | nt | nt
O=C(Cc1cccs1)N1CCN(S(=O)(=O)c2ccc(Cl)c(C(F)(F)F)c2)CC1 | -69* | -1% | i | 0% | 14% | -13%
Cc1ccc(-n2c(SCC(=O)Nc3cc(C)on3)nc3ccccc3c2=O)cc1 | -1 | -3% | -85%* | 1% | -1% | 1%
Cc1nn(Cc2ccc(F)cc2)c(C)c1NC(=O)c1cnn2c1NC(c1ccccc1)CC2C(F)(F)F (configuration not stated) | -3 | -3% | i | 0% | 1% | -2%
Nc1ccc(C2CCCc3nonc32)c2nonc12 (configuration not stated) | -1 | -3% | -113%* | -7% | 25% | 5%
O=C(C1CCN(S(=O)(=O)c2ccc(F)cc2)CC1)N1CCOCC1 | -41* | -4% | i | 4% | 11% | 4%
COc1cccc(C2(CC(=O)N3CCCCC3CO)CC(=O)N(C)C2=O)c1 (configuration not stated) | nt | -1% | nt | nt | nt | nt
COCC(=O)Nc1nc(-c2ccc([N+](=O)[O-])cc2)cs1 | -1 | 3% | i | -3% | -2% | 7%
Cc1cc(NC(=O)C(=O)c2cn(C)c3ccccc23)no1 | 3 | 5% | i | 1% | 20% | 11%
CCOC(=O)c1ccc(NC(=O)C(=O)NCC2CCCO2)cc1 (configuration not stated) | 0 | 1% | -108%* | 2% | -3% | -2%
CCOC(=O)C1CCN(C(=O)CCS(=O)(=O)c2ccc3c(c2)CC(C)N3C(=O)CC)CC1 (configuration not stated) | 0 | 1% | i | 1% | 0% | 5%
O=C1/C(=C/C=C/c2ccco2)SC(=S)N1NS(=O)(=O)c1ccccc1 | -2 | -6% | i | 2% | 16µM* | 12%
CS(=O)(=O)N(CCc1ccccc1)CC(=O)NCc1cccnc1 | -2 | -4% | -108%* | 2% | 4% | 1%
OC1(c2cccnc2)CCN(Cc2ccc3c(c2)CN(Cc2cc(F)ccc2F)CCO3)CC1 | nt | -2% | nt | nt | nt | nt
CCCn1c(N)c(N2CCCCC2)c(=O)n(CC(=O)Nc2ccc(C(C)=O)cc2)c1=O | 1 | -3% | i | 0% | 4.5µM* | -2%
Cc1cc(Cl)ccc1OCC(=O)NNC(=O)c1ccco1 | -39* | 8% | i | 2% | 32% | 9%
COCC1CCCN(Cc2ccc3c(c2)CN(C(=O)c2ccc(-c4ccc(C)o4)cc2)CCO3)C1 (configuration not stated) | nt | -5% | nt | nt | nt | nt
